Article PMC5540273 (PLoS ONE, 2017)

How the values were obtained:
Conditions in all cases: concentration: 1 μM, replicates: in singlicate; n = 1
CAMK4 = test system: CAMK4
CAMKK1 = test system: CAMKK1
CAMKK2 = test system: CAMKK2
CASK = test system: CASK
CDC2L1 = test system: T1, CDC2L1
T1 construct: gene CDK11B

CDC2L2 = test system: CDC2L2
CDC2L5 = test system: T2, CDC2L5
T2 construct: gene CDK13

CDK11 = test system: T3, CDK11
T3 construct: gene CDK19

CDK2 = test system: CDK2
CDK3 = test system: CDK3
CDK4-cyclinD1 = test system: CDK4-cyclinD1
CDK4-cyclinD3 = test system: CDK4-cyclinD3
CDK4 = test system: CDK4
CDK5 = test system: CDK5
CDK7 = test system: CDK7
CDK8 = test system: CDK8
CDK9 = test system: CDK9
CDKL1 = test system: CDKL1
CDKL2 = test system: CDKL2
CDKL3 = test system: CDKL3
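Further: KINOMEscan kinase panel screen.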

SMILES	%Inh (CAMK4) [%]	%Inh (CAMKK1) [%]	%Inh (CAMKK2) [%]	%Inh (CASK) [%]	%Inh (CDC2L1) [%]	%Inh (CDC2L2) [%]	%Inh (CDC2L5) [%]	%Inh (CDK11) [%]	%Inh (CDK2) [%]	%Inh (CDK3) [%]	%Inh (CDK4-cyclinD1) [%]	%Inh (CDK4-cyclinD3) [%]	%Inh (CDK4) [%]	%Inh (CDK5) [%]	%Inh (CDK7) [%]	%Inh (CDK8) [%]	%Inh (CDK9) [%]	%Inh (CDKL1) [%]	%Inh (CDKL2) [%]	%Inh (CDKL3) [%]
Nc1ncnc2occ(-c3ccc4c(c3)CCN4C(=O)Cc3cc(F)ccc3F)c12 [GSK2645446]	0	0	13	0	0	12	0	81	0	0	0	0	18	0	0	79	0	17	0	0
CCn1c(-c2ccccc2)nc2cnccc21 [SB-733416]	13	0	0	18	0	0	98.3	0	12	19	0	6	3	0	0	0	0	0	9	0
CNc1nc(-c2ccc3c(N)n[nH]c3c2)cc(N2C[C@@H](C(=O)NC3CCCCC3)OC[C@H]2C)n1 [GSK2375584]	0	21	35	12	0	25	0	16	0	0	3	7	100	0	3	45	0	13	0	0
